High-throughput results deposited in PubChem by The Scripps Research Institute Molecular Screening Center.
MOR-DOR ag-1 – agonists of OPRM1-OPRD1 heterodimerization, primary screen, cell-based, luminescence. cells. activation, % at 9.3 µM. actives 0.3% (n = 340,000). AID 504326, 2011;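 also: 0% = vehicle-treated cells and 100% = reference agonist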
Target sequence (P35372 whole entry, looked up): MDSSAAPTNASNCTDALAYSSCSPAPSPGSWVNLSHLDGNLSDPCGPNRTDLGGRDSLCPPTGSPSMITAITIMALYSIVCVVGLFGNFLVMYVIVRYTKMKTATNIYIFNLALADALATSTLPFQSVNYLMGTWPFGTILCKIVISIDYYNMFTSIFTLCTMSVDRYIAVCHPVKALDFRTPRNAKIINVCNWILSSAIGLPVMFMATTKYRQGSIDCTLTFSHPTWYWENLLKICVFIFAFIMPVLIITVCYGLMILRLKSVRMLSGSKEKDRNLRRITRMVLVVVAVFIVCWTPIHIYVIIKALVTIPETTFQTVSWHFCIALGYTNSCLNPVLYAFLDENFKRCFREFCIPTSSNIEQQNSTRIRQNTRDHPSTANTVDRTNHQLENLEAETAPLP
Target sequence (P41143 whole entry, looked up): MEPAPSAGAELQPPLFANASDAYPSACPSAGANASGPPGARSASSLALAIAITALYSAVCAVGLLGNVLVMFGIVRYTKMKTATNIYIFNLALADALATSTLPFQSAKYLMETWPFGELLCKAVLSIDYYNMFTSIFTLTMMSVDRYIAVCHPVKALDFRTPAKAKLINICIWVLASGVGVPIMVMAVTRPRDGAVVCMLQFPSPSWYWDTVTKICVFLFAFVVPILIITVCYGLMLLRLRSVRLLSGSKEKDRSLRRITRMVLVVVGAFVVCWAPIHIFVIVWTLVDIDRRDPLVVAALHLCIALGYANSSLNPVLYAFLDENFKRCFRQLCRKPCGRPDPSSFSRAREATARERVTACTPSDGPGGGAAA
HTR5A inv ctr – HTR5A inverse agonists in luminescence cell assay, primary screen, counter-screen for OPRM1-OPRD1 heterodimer inverse agonist project, full-deck HTS; actives 0.083% (n = 340,000); HTR5A cell line, inverse agonism; inhibition, % at 9.3 µM; in the data active = inhibition mostly above about 23%, no sharp cut-off; inactive = mostly below about 18%;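 also: 0% = cells with DMSO and 100% = no-cell wells with DMSO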
HTR5A ag – HTR5A agonists in luminescence cell assay, primary screen, counter-screen for OPRM1-OPRD1 heterodimer agonist project, full-deck HTS. cell-based. activation, % at 9.3 µM. actives 0.61% (n = 340,000); in the data active = activation mostly above about 9.5%, no sharp cut-off; inactive = mostly below about 7.6%;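 also: 0% = cells with vehicle only and 100% = reference agonist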
MOR-DOR inv ag – inverse agonists of MOR-DOR heterodimerization, primary screen, cell-based, luminescence; Mu-type opioid receptor (Homo sapiens) + Delta-type opioid receptor (Homo sapiens), …; cell-based MOR-DOR heterodimer luminescence, inverse agonism; inhibition, % at 9.3 µM; actives 0.21% (n = 340,000); in the data active = inhibition above about 22%, passing the limit was not always enough;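 also: 0% = cells with DMSO and 100% = wells without cells with DMSO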
MOR-DOR ag-2 – OPRM1-OPRD1 heterodimerization promoters, counter-screen for HTR5A agonist project, cell-based, luminescence; shares compounds with HTR5A ag; U2OS counter-screen cells, complementation luminescence, 3 h; activation, % at 9.3 µM; actives 13% (n = 800)
HTR5A ag conf – HTR5A agonists, retest of hits, confirmation, cell-based, luminescence | shares compounds with HTR5A ag | HTR5A agonist cell assay | activation, % at 9.3 µM | actives 17% (n = 800) | AID 504915, 2011; in the data active = activation above about 17%;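 also: 0% = cells with vehicle only and 100% = full reference agonist response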
* marks the source's active call; other numbers are inactive results; nt = not tested or not shown. A selection: hits, their analogues and other compounds. The true share with any hit is near 1.1%. Rule as the data show it, unless noted: active = activation above about 18%; inactive = the rest.

SMILES | MOR-DOR ag-1 | HTR5A inv ctr | HTR5A ag | MOR-DOR inv ag | MOR-DOR ag-2 | HTR5A ag conf
N#Cc1cc2c(=O)n3ccccc3nc2n(-c2ccccc2Cl)c1=O | -2 | 17 | 0 | 12 | nt | nt
CCCn1c(SCC(=O)N2N=C3/C(=C/c4ccc(OC)cc4)CCCC3C2c2ccc(OC)cc2)n[nH]c1=O (stereo not given) | 2 | -77 | 23* | -9 | 26* | 7
O=C(CCl)N(c1ccc(Cl)cc1)c1c[nH]c2ccccc12 | 2 | -27 | 16* | -12 | 1 | 21*
N#C/C(=C/c1ccco1)C(N)=S | 0 | 12 | 1 | -3 | nt | nt
O=C(Nc1cccc(Cl)c1)c1ccccc1NC(=O)C1CCCCC1C(=O)O (stereo not given) | -2 | -47 | 1 | 10 | nt | nt
CCNC(=O)c1ccc(-n2nc(C(F)(F)F)c3c2CCCC3)cc1 | -1 | -79 | 16* | 4 | 1 | 36*
O=C(Nc1ccc(Cl)cc1)C1CCCN(c2ncnc3c2nc2n3CCCCC2)C1 (stereo not given) | -1 | -8 | 6 | 7 | nt | nt
CC1CCN(Cc2c(C(=O)N/N=C/c3cc(Cl)ccc3O)nnn2-c2nonc2N)CC1 | 5 | 0 | 0 | -26 | nt | nt
CSc1nnc(-c2ccccc2Cl)n1N | -1 | 14 | 1 | 4 | nt | nt
NC(=O)c1cc2c3ccccc3ccn2c1-c1ccccc1 | 10 | -4 | 1 | -47 | nt | nt
NNc1nc(-c2ccccc2)c2cc(Br)ccc2n1 | -5 | 4 | -1 | 20 | nt | nt
CCOC(=O)c1c(NC(=O)CSc2n[nH]c(N)n2)sc(CC)c1C | 3 | -24 | 17* | -19 | 9 | 2
CCOC(=O)c1c(NC(=O)CSc2n[nH]c(CNc3ccccc3)n2)sc(C)c1C | 9 | -12 | 23* | -50 | 6 | 4
O=C(CCN1C(=O)C2C3CCC(C3)C2C1=O)OCC(=O)c1ccc(Br)cc1 (stereo not given) | -3 | -8 | 2 | 16 | nt | nt
CN(C)S(=O)(=O)c1cccc(COC(=O)c2ccc(Cl)cc2O)c1 | 1 | 18 | 16* | -3 | 39* | -3
Cc1ccnc(NC(=O)c2cccc3ccccc23)c1 | -3 | -42 | 17* | 13 | 0 | 0
O=C(OCC(=O)c1ccccc1Br)c1ccccn1 | -2 | 22 | -2 | 10 | nt | nt
Cc1cc(C)cc(OCC(=O)Nc2nc(-c3ccccn3)cs2)c1 | 2 | -30 | 21* | -11 | 0 | 64*
CC(C)(C)c1ccc(C(=O)Nc2nnc(Cc3c[nH]c4ccccc34)s2)cc1 | 8 | -53 | 21* | -43 | 1 | 1
CN(C)S(=O)(=O)c1ccc(S(=O)(=O)NCc2cccs2)cc1 | -2 | -1 | -2 | 10 | nt | nt
Cn1cccc1C(=O)NC(=O)COC(=O)CNS(=O)(=O)c1ccc(Br)cc1 | -2 | -49 | 17* | 8 | 17 | 13
CNc1ccccc(-c2ccc3ccccc3n2)c1=O | 3 | -111 | 15* | -14 | 0 | 39*
O=C(COC(=O)CNC(=O)c1ccc(Cl)cc1Cl)NNC(=O)c1ccccc1F | -2 | -11 | 3 | 8 | nt | nt
C=CCn1c(SCC(=O)c2ccc(OC)cc2)nnc1-c1cc2cccc(OC)c2o1 | 6 | -45 | 15* | -24 | 4 | 12
O=C(CS(=O)(=O)c1ccc(F)cc1)Nc1nnc(-c2ccccc2Cl)o1 | -2 | -92 | 34* | 11 | 0 | -5
SMILES | MOR-DOR ag-1 | HTR5A inv ctr | HTR5A ag | MOR-DOR inv ag | MOR-DOR ag-2 | HTR5A ag conf
COc1ccc(NC(=O)COc2cccc3c2OC(C)(C)C3)cc1OC | 0 | -67 | 26* | 1 | 1 | 29*
O=C(NCCc1c[nH]c2ccccc12)C(=O)NCC(c1ccco1)N1CCN(c2ccc(F)cc2)CC1 (stereo not given) | 0 | -166 | 47* | 1 | 6 | 56*
O=C(COC(=O)CSc1ccc(Cl)cc1)Nc1ccc2[nH]c(=O)[nH]c2c1 | -2 | -7 | 2 | 11 | nt | nt
COc1ccc(C(=O)CC2(C(=O)O)CCCCC2)cc1 | -1 | -15 | 4 | 6 | nt | nt
COc1ccc(-c2csc(NC(=S)NC(=O)/C=C/c3ccc(C(C)C)cc3)n2)cc1OC | -1 | -13 | 4 | 6 | nt | nt
O=C(Nc1ccc(C(=O)N2CCCC2)cc1)c1ccccc1[N+](=O)[O-] | 0 | 26 | 18* | -2 | 0 | 5
CCSc1nnc2c(n1)OC1(CCCC1)Nc1ccccc1-2 | -1 | 3 | -1 | 4 | nt | nt
O=C(Nc1ccc2nc(SCc3ccc(Cl)cc3)sc2c1)c1ccccc1C(=O)N1CCOCC1 | 7 | -51 | 21* | -32 | 12 | 6
CCCOc1ccc(CC2CCC(=O)NC2=O)cc1 (stereo not given) | 1 | -8 | 3 | -4 | nt | nt
O=C(O/N=C1/CCSc2ccccc21)c1ccccc1 | 1 | -64 | 23* | -6 | 4 | 10
CCOc1ccc(N2C(=O)CC(NCCNc3ccc(C(=O)c4cccs4)cc3)C2=O)cc1 (stereo not given) | -3 | 5 | 1 | 18 | nt | nt
Cn1c(N2CCN(C(c3ccccc3)c3ccccc3)CC2)nc2c1c(=O)[nH]c(=O)n2C | -4 | -20 | 6 | 20 | nt | nt
Cc1cc(C(=O)COC(=O)c2ccc(O)cc2O)c(C)n1-c1ccc(OC(F)F)cc1 | 8 | -12 | 27* | -50 | 1 | 25*
Cc1ccc(S(=O)(=O)c2nc(Nc3ccccc3)sc2Cl)cc1 | 8 | 1 | -1 | -58 | nt | nt
O=C(Nc1nc(-c2cccs2)cs1)c1ccc(S(=O)(=O)N2CCCCC2)cc1 | 0 | -54 | 19* | -1 | -1 | -7
COc1cccc(OC)c1C(=O)OCC(=O)N(c1ccccc1)C1CCCCC1 | -3 | -3 | 4 | 11 | nt | nt
Cc1ccc(C(=O)Nc2ncccc2O)cc1S(=O)(=O)N1CCCCC1 | -2 | -15 | 6 | 10 | nt | nt
COc1ccc(S(=O)(=O)N2CCOC2CNC(=O)C(=O)NCCN2CCOCC2)cc1C (stereo not given) | -1 | -14 | -2 | 3 | nt | nt
c1cnc2ccc(C(c3nnnn3C3CCCC3)N3CCN4CCCC4C3)cc2c1 (stereo not given) | -3 | -12 | 1 | 18 | nt | nt
COc1ccc(C(=S)N2CCN(c3ccccc3C)CC2)cc1 | 3 | 9 | -3 | -14 | nt | nt
N/C(Cc1ccc(Cl)c(Cl)c1)=N\OC(=O)c1cccs1 | 1 | -104 | 44* | -4 | 2 | 1
Cc1ccc(N=C2C(=O)Nc3ccc(Br)cc32)cc1 | -5 | 6 | -2 | 24 | nt | nt
